Measured values from PubChem BioAssay AID1918 (Vanderbilt High Throughput Screening Facility, 2009).
The campaign covered roughly 130,000 compounds. About 2,500 (1.9%) were called active. For the sample, actives were picked, then their nearest neighbours and some compounds at random. Values without a mark were called inactive.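 How the source made its calls: active means signal ratio slope over the read window, or its plate-corrected B-score, at least 3 SD from the plate mean, either direction; inactive means the rest.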

The compounds below were run against ATP-sensitive inward rectifier potassium channel 1 (Homo sapiens) (UniProt P48048) (assay: ROMK potassium channel modulators, primary screen, cell-based, thallium flux, MLSMR library (AID 1918;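 further: B-score of the F/F0 ratio slope over 7 to 12 s after thallium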)). Conditions: Tet-inducible ROMK, thallium flux fluorescence; at 10 µM; actives lie on both sides.
Sequence of ATP-sensitive inward rectifier potassium channel 1 (Homo sapiens) (P48048 whole entry, looked up): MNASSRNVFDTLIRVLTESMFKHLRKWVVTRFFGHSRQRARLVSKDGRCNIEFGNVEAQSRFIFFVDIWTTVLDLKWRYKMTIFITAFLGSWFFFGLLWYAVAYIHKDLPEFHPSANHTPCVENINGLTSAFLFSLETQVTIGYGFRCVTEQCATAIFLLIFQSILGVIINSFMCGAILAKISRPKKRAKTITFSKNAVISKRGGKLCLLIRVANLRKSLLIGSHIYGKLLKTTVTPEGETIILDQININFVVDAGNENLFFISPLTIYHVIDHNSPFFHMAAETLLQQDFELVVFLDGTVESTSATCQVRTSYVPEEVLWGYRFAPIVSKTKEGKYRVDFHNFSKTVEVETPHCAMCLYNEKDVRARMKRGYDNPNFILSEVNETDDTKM
With `CC(Nc1nc(N2CCOCC2)nc2ccccc12)c1ccccc1` (stereo not drawn) the B-score was -0.474. With `COc1cc2c(cc1OC)C(C(C)C)=NC(C)(C)C2` the B-score was -0.0102. `Cc1ccc2c(=O)oc(N(C)C)nc2c1` was tested, and the B-score was 2.36 (active). Work on `COc1ccc(NC(=O)c2ccccc2CC[N+](=O)[O-])cc1` yielded a B-score of 0.216. `CN(C)c1ccc(/C=C/C(=O)c2ccc(C(C)(C)C)cc2)cc1[N+](=O)[O-]` showed a B-score of -0.617. Work on `O=C(Nn1c(-c2ccccc2)nc2ccccc2c1=O)c1ccc([N+](=O)[O-])cc1` yielded a B-score of 1.18. Compound `C=CCn1c(-c2sc(-c3ccccc3)nc2C)n[nH]c1=S` has a B-score of -0.143. With `O=C(NNC(=O)C1C2CCC(C2)C1C(=O)O)c1ccc(Cl)cc1` (stereo not drawn) the B-score was -0.0201. `COc1cc(/C=C/C(=O)OCC(=O)NC(=O)NCc2ccccc2)ccc1OCC#N` was tested, and the B-score was 0.107. `CN1/C(=C\C(=O)c2cccnc2Cl)C(C)(C)c2ccccc21` gave a B-score of 0.168. Work on `Cc1cc(C)n(-c2nc(C(F)(F)F)nc3ccccc23)n1` yielded a B-score of -0.0244. `COc1ccccc1-n1c(C)nc2cc(C(=O)NCc3ccc4c(c3)OCO4)ccc21` was tested, and the B-score was 2.52 (active). `CN(C)/C=C(/C(=O)c1ccc(Cl)c(Cl)c1)c1nnnn1-c1ccccc1` was tested, and the B-score was -2.28 (active). `N#C/C(=C\c1ccccc1C(F)(F)F)C(=O)Nc1ccccc1F` was tested, and the B-score was -4.23 (active). With `CS(=O)(=O)c1ccc2c(c1)SC1=NC(=O)/C(=C/c3ccco3)C(=N)N12` the B-score was 0.317. With `Fc1ccc2[nH]c3c(N4CCSCC4)ncnc3c2c1` the B-score was -5.22 (active). `COC(=O)C1=CN(C)C=C(C(=O)OC)C1c1ccc(Cl)cc1Cl` gave a B-score of 0.118. In the case of `O=C1Nc2ccc(Br)cc2/C1=N/N=C/C1=C(N2CCOCC2)C(=C\c2ccccc2)/CC1`, the B-score is reported as 1.2. Work on `CC1=NN(Cc2ccccc2)C(=O)/C1=C/c1ccc(N(C)C)cc1` yielded a B-score of -0.804. In the case of `CCO/C=C1\C(=O)N(c2ccc(OCC)cc2)C(=O)c2ccccc21`, the B-score is reported as -0.0391. Compound `Cc1ccc(CNC(=O)C2CCCN(S(C)(=O)=O)C2)cc1` (stereo not drawn) has a B-score of 0.0583. With `CC(C)(C)CC(C)(C)NCC(O)COCCOc1ccc(Br)cc1` (stereo not drawn) the B-score was -3.09 (active). In the case of `Cc1ccc(S(=O)(=O)C2(S(=O)(=O)c3ccc(C)cc3)CCCC2)cc1`, the B-score is reported as 3.4 (active). With `Cc1ccc(NC(=O)c2cccnc2C(=O)Nc2ccc(C)cc2)cc1` the B-score was 0.166. For `O=c1[nH]c(N2CCN(Cc3ccc4c(c3)OCO4)CC2)nc2c1CCCC2`, the B-score was -1.42. Compound `OCC1(Cc2ccccc2C(F)(F)F)CCN(Cc2cccc3cnccc23)CC1` has a B-score of -2.15. With `Cc1cccc2cc(C#N)c(N3CCCC3)nc12` the B-score was -0.0822. In the case of `CCOC(=O)C(C)Oc1cccc2c(=O)n(CC(=O)NCCc3ccc(OC)c(OC)c3)ccc12` (stereo not drawn), the B-score is reported as -0.831. `Cc1cc(/C=N/NC(=O)c2cccnc2)c(C)n1CC(C)C` gave a B-score of 1.51. For `COc1cc2c(C(=O)N3CCN(C)CC3)c(CSc3ccccc3)n(C)c2cc1Br`, the B-score was -0.529. With `O=C(/C=C/c1ccccc1[N+](=O)[O-])OC1CCCCC1=O` (stereo not drawn) the B-score was 0.69. `CC(C)C(=O)Nc1oc(-c2ccccc2)cc1C#N` gave a B-score of -0.0567. `O=C(Cc1ccc(Br)cc1)N1CCN(c2ccccn2)CC1` was tested, and the B-score was -2.13 (active). Work on `COC(=O)c1ccc(NCC(=O)N2CCCCCC2)cc1` yielded a B-score of -0.512. For `CC(=O)Oc1ccc(C)cc1N1C(=O)c2ccc(C(=O)O)cc2C1=O`, the B-score was 0.575. With `COC(=O)C(C)C1Sc2ccccc2NC1=O` (stereo not drawn) the B-score was -0.193. With `CN(/C(=N/S(=O)(=O)c1cccs1)c1ccccc1)c1ccc(O)cc1` the B-score was 0.111. Work on `CCC(=O)Nc1sc(C(=O)Nc2ccccc2)c(C)c1C(=O)OC` yielded a B-score of -1.11. `NS(=O)(=O)c1cccc(NC(=O)COC(=O)/C=C/c2ccco2)c1` gave a B-score of 1.2. Compound `COc1cccc(CN(C)CC(=O)NCc2ccccc2Cl)c1OC` has a B-score of -0.0981. Compound `CSc1ccc(CNCCN2CCOCC2)cc1` has a B-score of -0.131. Compound `CCC(=O)Nc1ccc(Nc2nc(Cl)nc(Nc3ccc(NC(=O)CC)cc3)n2)cc1` has a B-score of 0.00778. `CCOc1ncccc1C(=O)OCC(=O)NC1CC1` was tested, and the B-score was 0.144.
